Most compounds without a hit are left out; they make up all but 0.9% or so of the library.
SRC1 TRFRET art: TR-FRET detection interference compounds, primary screen, artefact control for PPARgamma SRC-1 recruitment agonists, biochemical, TR-FRET emission ratio; actives 0.34% (n = 99,000); TR-FRET ratio at 8 µM; TR-FRET detection artefact counter-screen; stronger effect = higher value; in the data active = TR-FRET ratio above about 2300
SRC3 TRFRET art: TR-FRET detection interference compounds, artefact control for PPARgamma SRC-3 recruitment agonists, biochemical, TR-FRET ratio | TR-FRET artefact counter-screen, PPARgamma/SRC-3 format; stronger effect = higher value | TR-FRET ratio at 8 µM | actives 0.39% (n = 99,000)
PPARg SRC3 recr: PPARgamma agonists recruiting SRC-3 coactivator, primary screen, biochemical; biochemical PPARgamma/SRC-3 coactivator recruitment assay; Peroxisome proliferator-activated receptor gamma (Homo sapiens), P37231; actives 0.26% (n = 200,000); activation, % at 8 µM; AID 731, 2007; in the data active = activation above about 23%;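 note: 0% = DMSO and 100% = reference agonist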
PPARg SRC1 recr: PPARgamma agonists recruiting SRC-1 coactivator, primary screen, biochemical; Peroxisome proliferator-activated receptor gamma (Homo sapiens), P37231; PPARgamma-SRC-1 coactivator recruitment biochemical assay; activation, % at 8 µM; actives 0.41% (n = 200,000); in the data active = activation above about 19%;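 note: 0% = DMSO and 100% = reference agonist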
PPARg SRC-2 ag: agonists of PPARg-SRC-2 recruitment, primary screen, biochemical, HTS | PPARgamma LBD-SRC-2 recruitment | activation, % at 8 µM | actives 0.34% (n = 200,000) | AID 1032, 2008; in the data active = activation above about 22%;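 note: 0% = vehicle and 100% = reference agonist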
TR-FRET SRC-2 ct: TR-FRET signal artefacts, primary screen, artefact control for PPARgamma SRC-2 agonist project, biochemical; TR-FRET artefact counter-screen; stronger effect = higher value; TR-FRET ratio at 8 µM; actives 0.4% (n = 200,000)
PPARg SRC2 ag: agonists of PPARgamma SRC-2 coactivator recruitment, confirmation, biochemical, HTS | actives 52% (n = 790) | biochemical SRC-2 recruitment by PPARgamma | shares compounds with PPARg SRC3 recr | activation, % at 8 µM; in the data active = activation above about 22%;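 note: 0% = vehicle alone and 100% = reference agonist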
PPARg SRC1 conf: PPARgamma agonists recruiting SRC-1 coactivator, confirmation, biochemical; PPARgamma–SRC-1 coactivator recruitment biochemical assay; actives 43% (n = 790); shares compounds with PPARg SRC3 recr; activation, % at 8 µM; in the data active = activation above about 20%;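 note: 0% = vehicle wells and 100% = reference agonist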
PPARg SRC3 ag: PPARgamma-driven SRC-3 coactivator recruitment agonists, confirmation, biochemical; shares compounds with PPARg SRC3 recr; biochemical PPARgamma-SRC-3 coactivator recruitment, agonist mode; activation, % at 8 µM; actives 29% (n = 790); AID 1301, 2008; in the data active = activation above about 24%;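 note: 0% = vehicle wells and 100% = reference agonist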
The depositor's hits bear a star; / = not tested or not shown. Cut-off read from the data, not from the text of the source, unless noted: active = TR-FRET ratio above about 2000; inactive = the rest.

SMILES | SRC1 TRFRET art | SRC3 TRFRET art | PPARg SRC3 recr | PPARg SRC1 recr | PPARg SRC-2 ag | TR-FRET SRC-2 ct | PPARg SRC2 ag | PPARg SRC1 conf | PPARg SRC3 ag
S=c1[nH]nc(Cc2cccc3ccccc23)o1 | 1581 | 1601 | 3 | -8 | -7 | 1336 | / | / | /
CC(=O)c1ccc(N2CCN(C(=O)c3ccc(Cn4c(=S)[nH]c5ccc(N6CCOCC6)cc5c4=O)cc3)CC2)cc1 | 4282* | 3877* | 35* | 40* | 37* | 3627* | 19 | 15 | 12
CCn1cc(/C=C/C(=O)Nc2ccn(Cc3c(F)c(F)c(F)c(F)c3F)n2)cn1 | 1932 | 1426 | 9 | 5 | 28* | 1606 | / | / | /
O=C(Nc1nc2c(s1)CN(Cc1ccccc1)CC2)c1cccc(S(=O)(=O)N2CCc3ccccc32)c1 | / | / | 39* | 37* | 15 | 4126* | 50* | 41* | 30*
O=C(C1=C[C@H](C2CCCCC2)C[C@H](OCCCCO)O1)N1CCN(Cc2ccccc2)CC1 | 1896 | 1583 | 0 | 0 | 5 | 1464 | / | / | /
Cn1cc(SCC(=O)Nc2ccc3c(c2)OCO3)c2ccccc21 | / | / | -7 | -2 | -4 | 1634 | / | / | /
COC(=O)CNc1n[nH]c(=S)[nH]c1=O | / | / | 156* | 100* | 121* | 4234* | 119* | 86* | 82*
Cc1cc(N2C(=O)C(O)=C(C(=O)c3ccc(C)o3)C2c2cccs2)no1 (stereo not drawn) | / | / | 45* | 35* | 37* | 2253* | 19 | 13 | 13
Cc1csc(SCC(=O)NC(=O)C2CCCCC2)n1 | 1712 | 1520 | -3 | -5 | 0 | 1501 | / | / | /
CCc1nc2ccc(C(=O)Nc3cccc(C(C)=O)c3)cc2nc1CC | 1697 | 1517 | -4 | -2 | -7 | 1617 | / | / | /
COc1ccc(N)c2c1C(=O)c1ccccc1C2=O | 2519* | 2262* | 27* | 23* | 34* | 1893 | 25* | 23* | 20
Cc1ccc(Sc2c(C=O)c3ccccc3n2C)cc1 | / | / | -1 | 7 | 9 | 1743 | / | / | /
CCCCNC(=O)CSc1cc(=O)n(C)c2ccccc12 | / | / | 43* | 33* | 41* | 2320* | 31* | 20* | 21
COc1ccc(C(=O)NNC(=O)c2ccc(C)cc2)cc1S(=O)(=O)N1CCCC1 | 1763 | 1489 | 1 | 6 | 2 | 1508 | / | / | /
Nc1nc(N2CCN(c3ccc(F)cc3)CC2)n[nH]1 | 1692 | 1478 | 0 | -4 | -4 | 1615 | / | / | /
C/C(=N\NC(=O)c1ccc(O)cc1)c1ccc2c(c1)Nc1ccccc1S2 | 1994 | 1673 | 14 | 17 | 27* | 1763 | 10 | 6 | 7
Cn1c(=O)cc(SCC(=O)N2CCOCC2)c2ccc(Cl)cc21 | / | / | 83* | 61* | 62* | 2895* | 29* | 18 | 20
CC1(C)OC(=O)C(=Cc2ccc(-c3ccc(S(N)(=O)=O)cc3)o2)C(=O)O1 | 1707 | 1686 | -1 | -2 | -5 | 1382 | / | / | /
N#Cc1c(N)nc2c3c(sc(=N)c2c1N)NC(=O)CC3c1ccccc1 (stereo not drawn) | / | / | 26* | 27* | 20 | 2053* | 5 | 5 | 8
Clc1ccc(Cl)c(-c2ccc(/C=N/c3ncn[nH]3)o2)c1 | / | / | 58* | 49* | 54* | 2699* | 53* | 38* | 30*
C=CCn1c(SCC(=O)Nc2cccnc2Cl)nnc1-c1ccccc1F | 1741 | 1620 | -3 | 2 | 6 | 1436 | / | / | /
COc1ccc(CNC(=O)COC(=O)c2cc(-c3ccc(Cl)s3)nc3ccccc23)cc1 | / | / | 17 | 13 | 23* | 2696* | 20 | 16 | 12
CCn1c(=O)cc(SCC(=O)NCc2ccccn2)c2ccccc21 | / | / | 18 | 20* | 26* | 1908 | 27* | 17 | 18
NC(=O)CSc1nc2scc(-c3ccco3)c2c(=O)n1-c1ccccc1 | / | / | 5 | 15 | 15 | 1825 | / | / | /
COC(=O)c1sc(-c2ccccc2)cc1NC(=O)C1CC1 | 2544* | 2499* | 21 | 33* | 30* | 2243* | 32* | 21* | 18
SMILES | SRC1 TRFRET art | SRC3 TRFRET art | PPARg SRC3 recr | PPARg SRC1 recr | PPARg SRC-2 ag | TR-FRET SRC-2 ct | PPARg SRC2 ag | PPARg SRC1 conf | PPARg SRC3 ag
O=C(c1cnn2c(C(F)F)cc(-c3ccccc3)nc12)N1CCCc2ccccc21 | / | / | -5 | 3 | -1 | 1429 | / | / | /
CCOc1ccc(-c2n[nH]c(=S)o2)cc1 | 2049 | 1733 | 6 | 16 | 6 | 1808 | / | / | /
CCN(CC)CCn1c(NC(=O)c2ccc(Cl)cc2)nc2ccccc21 | / | / | 1 | -5 | 153* | 4842* | / | / | /
NS(=O)(=O)c1ccc(CCNC(=O)c2cc(-c3ccccn3)nc3ccc(Br)cc23)cc1 | 2153 | 2530* | 15 | 22* | 11 | 1850 | 5 | 5 | 6
COc1cc(C(=O)NCCCNc2nc3cc(C)c(C)cc3cc2C#N)cc(OC)c1OC | 1771 | 1773 | 5 | 5 | -2 | 1665 | / | / | /
Cn1c(=O)cc(SCC(=O)NCCCN2CCN(c3ccc(F)cc3)CC2)c2ccccc21 | / | / | 134* | 97* | 95* | 4545* | 51* | 34* | 36*
O=S(=O)(Nc1ccc(C(F)(F)F)cc1)c1cnc[nH]1 | 1541 | 1657 | -1 | 8 | 6 | 1467 | / | / | /
CCOC(=O)c1sc2nc(C)n(N)c(=O)c2c1C | 1913 | 1653 | 6 | 9 | 6 | 1780 | / | / | /
O=C(CCNC(=O)c1ccc([N+](=O)[O-])cc1)Nc1ccc(N2CCOCC2)cc1N1CCOCC1 | 2042 | 1672 | -3 | 4 | 5 | 1732 | / | / | /
CCCCC(=O)NC(=S)Nc1cccc(NC(=O)c2ccccc2)c1 | 1298 | 1501 | -3 | -1 | -5 | 1441 | / | / | /
CC(C)C1Cc2c(C#N)c(N)sc(=S)c2CO1 (stereo not drawn) | / | / | 47* | 33* | 39* | 2315* | 12 | 8 | 5
CCCC(=O)Nc1c2c(nc3ccccc13)N(c1ccccc1)CC2 | 2803* | 2855* | 46* | 46* | 61* | 3204* | 41* | 25* | 26*
Cn1c(C(=O)N2CCN(Cc3ccc4c(c3)OCO4)CC2)cc2c(=O)n(C)c3ccccc3c21 | / | / | -1 | 6 | 7 | 1748 | / | / | /
